Assay outcomes (PubChem BioAssay)
In the library only some 12% were active in any assay of this set; here they are far more common.
Pf growth 48h – Primary qHTS for delayed death inhibitors of the malarial parasite plastid, 48 hour incubation; P. falciparum luciferase growth in erythrocytes, 48 h; Potency, µM (titrated, usually from 28.7 µM), without a hit: top-dose activity change, negative = inhibition, most hits filed as inhibitors; 5.9% of 310,000 active; further: on the % scale 0 is the no-effect control and ±100 the full control effect
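Parasite viability was followed by luminescence of a genomically integrated firefly luciferase. Cultures held 0.1% parasitemia at 2% hematocrit (final), incubated under 5% CO2 at 37 C.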
Pf growth 96h – Primary qHTS for delayed death inhibitors of the malarial parasite plastid, 96 hour incubation. 6.9% of 320,000 active. P. falciparum luciferase reporter growth, 96 h. Potency, µM (doses to about 28.7 µM), for inactives: top-dose activity change, negative = inhibition, actives largely listed as inhibitors; further: on the % scale 0 is the no-effect control and ±100 the full control effect
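Delayed-death screen, second-generation endpoint: infected erythrocytes, 2% hematocrit, 0.05% parasitemia final; 96 hours at 37 C, 5% CO2; luciferase detection reagent; luminescence decrease equals reduced growth.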
Sm TGR inh – qHTS Assay for the Inhibitors of Schistosoma Mansoni Peroxiredoxins; Schistosoma mansoni thioredoxin glutathione reductase (TGR), Q962Y6; AID 485364, 2010; 3% of 360,000 active; purified TGR, DTNB reduction, TNB absorbance 405 nm; Potency, µM (titrated, usually from 114 µM), without a hit: top-dose activity change, negative = inhibition, most hits filed as inhibitors; further: on the % scale 0 is the no-effect control and ±100 the full control effect; nearly all actives have a fitted effect of over 60% in size
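First, TGR (20 nM dispensed) and NADPH were mixed with compound. Second, a 15 min room-temperature incubation followed. Third, further NADPH and then DTNB were added to start the reaction. Finally, TNB absorbance was monitored kinetically.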
SARS PLpro yeast – qHTS of Yeast-based Assay for SARS-CoV PLP | S. cerevisiae expressing SARS-CoV PLpro, growth rescue | Potency, µM (series often up to 32.9 µM), inactives show at the highest dose activity, positive = growth rescue, actives largely listed as activators | 0.19% of 330,000 active; calls by dose curve; further: 0% is about no effect; nearly all actives have a fitted effect of over 55% in size
* hit, by the source's call; ? = inconclusive; . = no result given; [ ] = dose if it differs, or a comment. Unless noted, the call rests on the fitted dose curve; in most records, active means well fitted curve in the direction sought with a large enough effect; inconclusive means small, poorly fitted or top-dose-only effect, or another doubt; inactive means no such curve, though single readings can be large; an effect the other way counts as inactive or inconclusive. Potency means the concentration at half of the fitted maximal effect.

SMILES | Pf growth 48h | Pf growth 96h | Sm TGR inh | SARS PLpro yeast
Cc1cccc(C(=O)N(Cc2ccco2)Cc2ccccc2F)c1 | . | . | 0% | .
N=c1oc2c3c4c(cc2cc1C(=O)Nc1ccccc1)CCCN4CCC3 | . | 13µM* | 0%[11.4 µM] | -6%
O=C(Nc1c2c(nn1-c1ccc(Cl)cc1)CS(=O)(=O)C2)c1cccc(F)c1 | . | . | -6% | .
NC1=NC2(CCCC2)N=C(Nc2ccccc2)N1 | ? | 1.5µM* | 4% | 0%
CCN1CCN(Cc2c(O)ccc3c(C)c(-c4ccccc4)c(=O)oc23)CC1 | . | . | 1% | .
CC1(C)CC(C(CCN(Cc2ccccc2)C(=O)c2ccco2)c2ccc(F)cc2)CCO1 (stereo not drawn) | 12µM* | 1.5µM* | -9% | -33%
CCNC(=S)NNC(=O)c1cc(-c2cccc(OCC)c2)nc2ccccc12 | ? | . | 6% | 12%
COc1ccc(C2CC(c3cccs3)=NN2S(C)(=O)=O)cc1OC (stereo not drawn) | -10% | 6% | . | 0%
COc1cccc(C2C(C(=O)c3cc4ccccc4o3)=C(O)C(=O)N2CCN2CCOCC2)c1 (stereo not drawn) | 3% | 13% | 40µM* | 1%
On1c2c(c3c4nonc4ccc31)CCCC2 | ? | -15% | ? | -44%
Cc1coc2cc3oc(=O)c(CC(=O)NCCc4ccccc4)c(C)c3cc12 | . | . | 2% | .
O=C(NC1CCCCCC1)C1c2ccccc2C(=O)N1Cc1ccccc1Cl (stereo not drawn) | . | . | 8% | .
Cc1ccc(OCCNC(=O)c2cc(C(=O)NCCOc3ccc(C)cc3)cc([N+](=O)[O-])c2)cc1 | 12µM* | 1.2µM* | 9% | 0%
CCCCN(CC)C(=O)c1cc2c(=O)n3cccc(C)c3nc2n1C | . | . | -2% | .
CCN(CC)S(=O)(=O)c1ccc(N2CCCC2)c(NC(=O)Cc2cc(OC)c(OC)c(OC)c2)c1 | 7.4µM* | ? | -2% | -1%
CCOc1ccc(S(=O)(=O)N2CCN(C(=S)NCc3ccco3)CC2)cc1 | 2.9µM* | 2.3µM* | -3% | -16%
CN1Cc2cc(C(=O)c3cc(Cl)cc(CSc4ncccn4)c3O)cnc2NC1=O | -17% | 9.3µM* | -6% | -9%
COc1ccc(CCNC(=O)CCn2c(=O)c3cccn3c3cccnc32)c(OC)c1OC | . | . | -1% | .
Cc1ccc(/C=C/C(=O)N2CCCC(C(N)=O)C2)o1 (stereo not drawn) | ? | 1% | 32µM* | 0%
CCN(CC)CCCN(c1ccccc1)C1Cc2ccccc2C1 | 1.9µM* | ? | . | .
O=C(Cn1cnc2ccccc21)Nc1cc(C(F)(F)F)ccc1N1CCOCC1 | 4.7µM* | 4.1µM* | 4% | 1%
COC(=O)C(C(C)C)N(Cc1cc(OC)cc(OC)c1)S(=O)(=O)CCl (stereo not drawn) | . | . | . | -1%
O=C(CSc1ccc2nnc(CCNC(=O)c3ccccc3)n2n1)Nc1ccc(F)cc1F | 1% | ? | -21% | -3%
CCc1nn2c(=O)cc(COC(=O)c3cccc(NC(=O)COc4ccccc4)c3)nc2s1 | . | . | 2% | .
CCCCn1cnc2c1c(=O)n(CC(=O)c1cc(C)n(C)c1C)c(=O)n2CC(C)C | . | 12µM* | -10%[11.4 µM] | -5%
SMILES | Pf growth 48h | Pf growth 96h | Sm TGR inh | SARS PLpro yeast
COc1cc(OC)cc(-c2c(-c3cccs3)c3cc(-c4ccc(OC)c(OC)c4)ccc3n2C)c1 | 6.6µM* | ? | -30% | -9%
COc1ccc(CC2(CO)CCN(C(C)Cc3ccc(Cl)cc3)CC2)cc1 (stereo not drawn) | 12µM* | 8% | 4% | 0%
CC1CN(c2ccc(Cl)cc2)c2nc3c(c(=O)[nH]c(=O)n3C)n2C1 (stereo not drawn) | -2% | 3% | -2% | -1%
N#Cc1ccc(OCC(=O)OCC(=O)NC2CC2)cc1 | . | . | . | -6%
Cc1cc(C(c2nnnn2Cc2ccccc2)N2CCOCC2)c(C)n1-c1ccc2c(c1)OCO2 (stereo not drawn) | 9.3µM* | 22% | 10µM* | 0%
Cc1ccc(S(=O)(=O)N2c3ccccc3NC(=O)C2CC(=O)Nc2ccccc2)cc1 (stereo not drawn) | ? | 12µM* | -1% | -1%
CCOC(=O)N1CCc2c(sc(NC(=O)C3=COCCO3)c2C(N)=O)C1 | ? | ? | -16% | -3%
O=C(CCCC(=O)c1ccccc1)Nc1ccc(F)cc1 | ? | 7% | 6% | -3%
Cc1nc2c(c(SCC(=O)Nc3ccccc3C(F)(F)F)n1)CCC2 | . | . | 0% | .
COc1cc(OC)cc(C(=O)NCc2ccc3[nH]c(C)cc3c2)c1 | 9.3µM* | 19µM* | ? | 2%
CC1=C(C(=O)Nc2cccc(C(F)(F)F)c2)C2(CCCCCC2)OC1=O | . | . | 1% | .
CN(Cc1ccccc1)C(=O)c1cn(C)c2ccc(S(=O)(=O)N3CCCC3)cc2c1=O | -28% | ? | -7% | 0%
CC1(C)CC2(CC(c3ccccc3F)c3ccc(O)c(O)c3O2)NC(=S)N1 (stereo not drawn) | ? | ? | 1.1µM* | 1%
Cc1cc(C)c(C#N)c(SCC(=O)NC(C)(C)C)n1 | . | 7.4µM* | -1% | 1%
COc1ccc(-c2cc3cc(OC)c(OC)cc3c(C)n2)cc1C | ? | 10µM* | 10% | -4%
CCOc1ccc(C(c2c(NC(=O)c3ccccc3)sc(C)c2C)N2CCN(CCO)CC2)cc1 (stereo not drawn) | ? | 5.2µM* | -8% | ?
Cc1ccc(NC(=O)Cn2cc3c(n2)CCCC3)cc1Cl | . | . | 1% | .
CC1CCCCN1S(=O)(=O)c1ccc(C(=O)Nc2sccc2C(N)=O)cc1 (stereo not drawn) | 9.3µM* | 9.3µM* | -6% | -39%
CCS(=O)(=O)c1c([N+](=O)[O-])ncn1C | -20% | ? | 0.63µM* | -2%
N#Cc1cccc(NC(=O)CN2C(=O)NC3(CCCCCC3)C2=O)c1 | -10% | ? | -10% | -2%
CC(C)[C@H](NC(=O)N1CC(=O)Nc2ccccc21)C(=O)N[C@@H](Cc1ccccc1)C(=O)O | 0% | -1% | -11% | 1%
Cc1ccc(S(=O)(=O)n2ccc(-c3cccc(OCc4c(F)cccc4Cl)c3)n2)cc1 | 3.7µM* | 0.74µM* | 5% | ?
CN(C)c1cc2c(c(N(C)C)c1)C(=O)c1ccccc1C2=O | ? | 4.1µM* | 7% | -9%
O=C(CSc1nnc2scc(-c3ccc(Cl)cc3)n12)Nc1ccccc1F | . | . | 2% | .
Cc1ccc(S(=O)(=O)CCC(=O)Oc2ccc3c(C)cc(=O)oc3c2)cc1 | ? | 1% | 22µM* | 1%
CCOc1ccc(CC(=O)Nc2c(C(=O)Nc3ccccc3)oc3ccccc23)cc1OCC | -1% | 0.93µM* | 1% | -1%
O=c1cc(NCc2ccco2)[nH]c(=O)n1-c1ccc(Br)cc1 | -7% | 9.3µM* | -26% | 20%
